Source: PubChem BioAssay

Tests used:
[1] = tested on: Human papillomavirus type 1a protein E7 (residues 44-93); test: small molecules binding HPV E7 44-93 – biochemical, small-molecule microarray, residues 44-93, 635 nm fluorescence, primary screen (AID 1108); settings: fluorescence 635 nm, higher = more signal;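 note: E7 fragment applied at 1 µg/mL in TBST for 1 h at 4 C; score combines spot fluorescence with its signal to noise ratio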
[2] = hepatitis C replication reporter changes, two-sided – Huh7 cells, luciferase reporter, HCV replication inhibitor project, primary screen (AID 1109); settings: Huh7 HCV replicon luciferase reporter, 48 h; higher = more signal;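 note: huh7 hepatoma cells harbouring a luciferase neomycin HCV replicon reporter; luciferase luminescence as measure of HCV replicon replication; test concentration not given here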
[3] = target: Left-right determination factor 2 (Homo sapiens) (UniProt O00292); test: small molecules binding LEFTY2 protein – biochemical, small-molecule microarray, 635 nm fluorescence scan, primary screen (AID 1110); settings: higher = more signal
[4] = target: Calmodulin-1 (Homo sapiens) (UniProt P0DP23); test: small molecules binding calmodulin-1 with EGTA – biochemical, small-molecule microarray, Cy5-labelled CALM1, profiling panel (AID 1111); settings: Cy5-CALM1 binding fluorescence, higher = more signal;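 note: labelled calmodulin applied in Tris saline Tween buffer holding calcium plus EGTA and DTT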
[5] = target: Calmodulin-1 (Homo sapiens) (UniProt P0DP23); test: small molecules binding Ca-loaded calmodulin-1 – biochemical, small-molecule microarray, Cy5-labelled CALM1, plus calcium, artefact control for SMM control-protein annotation, profiling panel (AID 1112); settings: Cy5-CALM1 binding fluorescence, higher = more signal;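 note: score merges spot fluorescence with signal to noise from triplicate slides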
[6] = probe aWnt5a binding to arrayed compounds – biochemical, biotinylated probe, 635/667 nm fluorescence, primary screen (AID 1113); settings: small-molecule microarray, higher = more signal;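 note: score merges 667 nm fluorescence intensity with signal-to-noise per printed feature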
[7] = probe aShh binding to arrayed compounds – biochemical, biotinylated probe, 635/667 nm fluorescence, primary screen (AID 1114); settings: small-molecule microarray, higher = more signal;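 note: probe is biotin-labelled aShh protein from a stem cell growth factor screen; measures binding of labelled protein to compounds printed on the slide; score merges feature fluorescence at 667 nm with signal-to-noise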
[8] = probe aNog binding to arrayed compounds – biochemical, biotinylated probe, 635/667 nm fluorescence, primary screen (AID 1115); settings: small-molecule microarray, higher = more signal;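 note: probe is biotinylated aNog protein used at 0.15 µg/mL for 1 h at 4 C; z-score combines 667 nm fluorescence of each spot with its signal to noise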
[9] = target: Torsin-1A-interacting protein 1 (Homo sapiens) (UniProt Q5JTV8); test: compound microarray binding of lysate hLAP1 – cell lysate, small-molecule microarray, COS7 lysate, 635/667 nm fluorescence, primary screen (AID 1116); settings: 635 nm fluorescence, higher = more signal
[10] = target: Alpha-bungarotoxin (Bungarus multicinctus) (UniProt P60615); test: compounds binding labelled alpha-BTX control protein – biochemical, small-molecule microarray, Alexa647 label, 635/667 nm fluorescence, artefact control for SMM control protein annotation, profiling panel (AID 1117); settings: alpha-BTX-A647 binding fluorescence, higher = more signal
Alpha-bungarotoxin (Bungarus multicinctus), sequence (P60615 whole entry, looked up): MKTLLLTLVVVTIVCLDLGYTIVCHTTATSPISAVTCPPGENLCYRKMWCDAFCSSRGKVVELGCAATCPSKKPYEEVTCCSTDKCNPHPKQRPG

Left-right determination factor 2 (Homo sapiens), sequence (O00292 whole entry, looked up): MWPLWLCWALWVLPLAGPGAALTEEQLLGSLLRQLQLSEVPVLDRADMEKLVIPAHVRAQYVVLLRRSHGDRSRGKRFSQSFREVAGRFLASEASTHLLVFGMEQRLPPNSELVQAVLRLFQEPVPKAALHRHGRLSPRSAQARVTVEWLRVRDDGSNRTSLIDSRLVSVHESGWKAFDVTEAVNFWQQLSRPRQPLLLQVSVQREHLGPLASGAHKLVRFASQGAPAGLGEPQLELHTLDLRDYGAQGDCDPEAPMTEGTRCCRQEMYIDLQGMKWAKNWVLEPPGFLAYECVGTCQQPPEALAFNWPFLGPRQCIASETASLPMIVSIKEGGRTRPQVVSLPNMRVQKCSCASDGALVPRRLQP
Torsin-1A-interacting protein 1 (Homo sapiens), sequence (Q5JTV8 whole entry, looked up): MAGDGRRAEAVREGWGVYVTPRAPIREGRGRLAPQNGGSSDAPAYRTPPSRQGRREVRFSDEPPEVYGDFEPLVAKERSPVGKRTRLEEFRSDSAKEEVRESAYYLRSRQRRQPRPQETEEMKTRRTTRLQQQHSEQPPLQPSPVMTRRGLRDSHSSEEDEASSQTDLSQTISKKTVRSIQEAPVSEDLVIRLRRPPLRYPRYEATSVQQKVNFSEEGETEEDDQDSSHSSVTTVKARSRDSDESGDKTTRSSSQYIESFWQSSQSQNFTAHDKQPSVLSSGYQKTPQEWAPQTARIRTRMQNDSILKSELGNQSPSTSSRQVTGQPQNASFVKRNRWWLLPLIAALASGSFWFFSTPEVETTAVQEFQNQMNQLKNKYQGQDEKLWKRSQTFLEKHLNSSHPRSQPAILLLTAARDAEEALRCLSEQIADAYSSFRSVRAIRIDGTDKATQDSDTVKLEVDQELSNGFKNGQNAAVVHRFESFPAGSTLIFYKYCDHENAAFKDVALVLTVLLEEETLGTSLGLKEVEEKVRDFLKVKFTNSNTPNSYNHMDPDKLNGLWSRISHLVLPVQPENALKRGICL

Row | Structure (SMILES) | composite z-score [1] | z-score [2] | composite z-score [3] | composite z-score [4] | composite z-score [5] | composite z-score [6] | composite z-score [7] | composite z-score [8] | composite z-score [9] | composite z-score [10]
1 | CCOC(=O)C[C@H]1[C@H](OC(=O)c2ccccc2-c2ccccc2)[C@@H](NC(=O)c2ccc3ccccc3n2)c2cc(OCCCO)ccc2N1C(=O)c1ccccc1 | 1.29 | -1.7 | 0.487 | -0.0187 | -0.457 | -0.0519 | -0.248 | -0.347 | 0.291 | 0.414
2 | O=C1O[C@H](c2ccccc2)[C@H](c2ccccc2)N2[C@H]1[C@@H](C(=O)N1CCCCCCC1)[C@]1(C(=O)Nc3ccc(C#CC4(O)CCCCCC4)cc31)[C@H]2c1ccccc1OCCO | 1.59 | -1.88 | 1.78 | 3.09 | 1.81 | 1.53 | 1.92 | 3.25 | 5.71 | 4.23
3 | CC(=O)n1cc(C(O)C2C=CC3C(=O)N(c4ccccc4)C(=O)C3N2Nc2ccc(C(C)C)cc2)c2ccccc21 (stereo not given) | 0.656 | -0.909 | -0.0688 | 2.53 | 1.38 | -0.0394 | 0.0328 | 1.41 | 1.68 | 1.6
4 | CC(C)(C)OC(=O)CC[C@]1(C(=O)N2CCCCC2)COC(c2ccc(OCCCO)cc2)=N1 | 1.45 | -0.523 | 0.393 | 1.4 | -0.257 | 0.0775 | 0.385 | -0.614 | 1.36 | 0.302
5 | CN(C)C(=O)[C@@]1(CCC(=O)OC(C)(C)C)N=C(c2ccc(OCCCO)cc2)O[C@H]1c1ccccc1CN=[N+]=[N-] | 1.5 | -1.61 | -0.9 | 1.18 | 0.0572 | 0.0044 | 0.579 | 1.32 | 2.74 | 0.548
6 | C=C[C@@H](C)[C@@H](OC(=O)Nc1ccc(SC)cc1)c1ccc(OCCO)cc1 | 1.27 | -0.181 | -0.0734 | 1.24 | 0.305 | -0.0512 | -0.0192 | -0.358 | 0.882 | 0.954
7 | COC(=O)[C@@]1(Cc2ccc(OC)cc2)[C@H]2c3cc(C(=O)N4CCCC4)n(Cc4cc(C)n(C)n4)c3C[C@H]2CN1C(=O)c1ccccc1 | 0.712 | -1.38 | 0.78 | 1.46 | 0.81 | 0.23 | 0.4 | 0.352 | 1.21 | 0.769
8 | O=C1C[C@@](C(=O)NCC(F)(F)F)(c2ccc([N+](=O)[O-])cc2)[C@@H](c2ccc(CO)cc2)N1CC12CC3CC(CC(C3)C1)C2 | 0.913 | -3.33 | 0.309 | 0.835 | 0.569 | 0.0044 | 0.315 | 0.542 | 1.31 | 0.987
9 | C=C(/C(=C/C[C@@H](OC(C)=O)c1ccc(CO)o1)c1cc(C(=O)OC)ccc1OC)C(C)C | 0.443 | -0.9 | 0.192 | 0.189 | -0.657 | 0.0251 | 0.216 | 0.141 | -0.144 | -0.0861
10 | C[C@@]12COC[C@]13C=C(Br)[C@H](C2)[C@@]1(CO1)C3=O | -2.3 | -2.64 | -0.777 | -0.66 | -0.691 | -0.176 | -0.214 | -0.256 | -1.17 | -0.455
11 | CCOC(=O)C1=CC[C@@H](c2ccccc2)N(S(=O)(=O)c2ccc(C)cc2)[C@H]1c1cccc(OC)c1 | 1.09 | -1.96 | 0.177 | 0.0295 | 0.622 | 0.0422 | 0.0898 | 0.266 | 0.854 | 1.3
12 | COc1ccc([Si](C)(C)[C@H]2[C@H](CCO)O[C@@]3(C(=O)N(Cc4ccc(N5C(=O)c6ccccc6Oc6ccccc65)cc4)c4ccccc43)[C@@H]2C)cc1 | -0.451 | -4.8 | -0.804 | 0.12 | 0.908 | -0.124 | 0.0121 | 0.0078 | -0.438 | -0.516
13 | CN1C(=O)C2C(C1=O)C1C=C(CCCO)C2C(c2cccs2)N1Cc1cc2c(cc1Br)OCO2 (stereo not given) | 1.44 | -1.22 | 0.772 | 1.89 | 0.658 | 0.184 | 0.131 | -0.373 | 2.29 | 1.7
14 | O=C(CS)NCCCCCNC(=O)[C@@H]1C[C@@H]2C(=O)N[C@@H](Cc3ccccc3)C(=O)N2[C@@H]1c1cccc(OCCO)c1 | 1.41 | 0.266 | 0.705 | 1.94 | -0.0675 | -0.302 | -0.482 | -0.458 | 1.08 | 1.54
15 | NC(=O)[C@@H]1[C@H]2C(=O)O[C@H](c3ccccc3)[C@H](c3ccccc3)N2[C@H](c2ccc(OCCO)cc2)[C@@]12C(=O)Nc1ccc(C#CCCO)cc12 | -1.04 | -1.41 | -0.483 | 1.09 | 0.209 | 0.0973 | 0.166 | -0.329 | 0.628 | 1.13
16 | COc1cc2c(cc1O)C(c1ccc(CN3CCCC3)cc1)N(C)CC2 (stereo not given) | -1.7 | -1.02 | 0.351 | 0.571 | 0.673 | -0.173 | -0.359 | 0.452 | -0.862 | 0.0735
17 | CC1CC/C=C\[C@H]2OC34C=CCN(CCN5CCOCC5)C(=O)[C@H]3N(C(C)CO)C(=O)[C@@H]4C2C(=O)O1 (stereo not given in full) | 0.523 | -0.91 | -0.536 | -0.666 | -1.4 | -0.199 | 0.147 | -0.373 | -0.719 | -0.807
18 | COCC(=C=CC[C@@H](O)c1ccc(OCCO)cc1)CCO | 0.862 | -0.766 | -0.144 | -0.0954 | -0.102 | -0.0643 | 0.0639 | -0.197 | 0.506 | 0.0305
19 | C=CCNC(=O)[C@H]1[C@@H]2C(=O)O[C@@H](c3ccccc3)[C@@H](c3ccccc3)N2[C@@H](c2ccc(OCCO)cc2)[C@]12C(=O)N(C(=O)OCCOC)c1ccc(C#Cc3ccc(OC)cc3)cc12 | 1.4 | -2.54 | 0.631 | 0.512 | 0.14 | -0.0445 | 0.0976 | 0.447 | -0.0927 | 1.49
20 | C[C@]1(C(=O)NCC(F)(F)F)c2ccccc2C(=O)N(Cc2ccccc2)[C@H]1c1ccc(CO)cc1 | -0.0857 | -0.501 | -0.722 | -0.21 | 0.799 | -0.287 | -0.147 | -0.0799 | 0.015 | -0.553
21 | COCCCNC(=O)[C@@H]1c2ccccc2C(=O)N(C2Cc3ccccc3C2)[C@H]1c1ccc(CO)cc1 | 0.661 | -0.689 | 0.173 | -0.362 | -0.518 | -0.152 | -0.229 | -0.532 | 0.685 | -0.0047
22 | [N-]=[N+]=NCc1ccccc1[C@@H]1OC(c2ccc(OCCCO)cc2)=N[C@]1(Cc1ccccc1N=[N+]=[N-])C(=O)N1CCCCC1 | 1.41 | -2.12 | 0.0538 | 1.93 | 1.26 | -0.248 | -0.023 | -0.538 | 0.482 | 0.671
23 | [N-]=[N+]=Nc1ccccc1C[C@]1(C(=O)O)N=C(c2ccc(OCCCO)cc2)O[C@H]1c1ccccc1N=[N+]=[N-] | 0.99 | -1.02 | 0.282 | 2.1 | 0.923 | 0.0859 | -0.0263 | 2 | 1.5 | 1.22
24 | CN1C(=O)C2C=CC(C(O)c3cc(C(F)(F)F)cc(C(F)(F)F)c3)N(NC(=O)OC(C)(C)C)C2C1=O (stereo not given) | 1.38 | -1.24 | 0.106 | 2.45 | 0.666 | -0.0607 | -0.0626 | 2.04 | 1.48 | 1.23
25 | COCCOC(=O)N1C(=O)[C@@]2(c3ccccc31)[C@H](c1ccccc1OCCO)N1[C@H](c3ccccc3)[C@H](c3ccccc3)OC(=O)[C@H]1[C@@H]2C(=O)N1CCCCCCC1 | 1.53 | -3.17 | 1.73 | 2.8 | 1.47 | 1.5 | 3.37 | 3.61 | 5.43 | 3.1
